HSD17B inh = HSD17B dehydrogenase inhibition | Q99714 | recombinant HSD17B10, NADH fluorescence kinetic | Potency, µM (doses to about 57.1 µM), usual class: inhibitors | actives 7.6% (n = 75,000) | AID 893;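 note: the protocol describes HADH2 (HSD17B10) and not the HSD17B4 of the title; nearly all actives have a fitted effect of over 70% in size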
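His-tagged E. coli-expressed HADH2 at 20 nM in 100 mM Tris-HCl pH 9.0 with 0.01 % Tween-20, preincubated 15 min with compound at room temperature. Reaction with 1 mM NAD+ and 90 uM beta-hydroxybutyryl coenzyme A; NADH fluorescence (360/450 nm) read kinetically over 4 min, last minus first point.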
HADH2 inh = HADH2 (human) dehydrogenase inhibition | Potency, µM (doses to about 57.1 µM), actives largely listed as inhibitors | recombinant HADH2, NADH fluorescence, beta-hydroxybutyryl-CoA | actives 3.4% (n = 73,000); note: nearly all actives have a fitted effect of over 60% in size
Target sequence (Q99714 whole entry, looked up, one chain of several): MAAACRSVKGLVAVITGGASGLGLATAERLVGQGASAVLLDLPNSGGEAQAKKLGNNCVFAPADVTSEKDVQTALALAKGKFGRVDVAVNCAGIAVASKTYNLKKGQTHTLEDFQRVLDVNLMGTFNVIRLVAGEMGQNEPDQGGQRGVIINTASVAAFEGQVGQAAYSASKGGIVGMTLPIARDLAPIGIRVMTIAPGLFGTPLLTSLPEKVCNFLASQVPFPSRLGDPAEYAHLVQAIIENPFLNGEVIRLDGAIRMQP
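NADH fluorescence (ex 360/em 450 nm) read every 30 s for 4 min; activity taken as last-minus-first time point difference. Enzyme 20 nM, NAD+ 1 mM, beta-hydroxybutyryl-CoA 90 uM, pH 9.0 Tris buffer.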
CRE-bla Fsk = CRE-bla signaling modulation under forskolin stimulation; CHO CRE-bla reporter (cAMP response element driving beta-lactamase), forskolin EC10, beta-lactamase ratio; Potency, µM (titrated, usually from 38.2 µM), hits mostly activators; actives 2.5% (n = 71,000); active = well fitted activation curve with a large enough effect in the signal ratio, with a control signal flat, not every such curve was filed as active; inconclusive = small, poorly fitted or top-dose-only effect, or effect the other way, or a change in a side signal; the % refers to the signal ratio
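qHTS titration format; CRE-bla CHO reporter; stimulus EC10 NKH 477, a water-soluble forskolin. Read: CCF4 460/530 nm ratio. Potency expressed as AC50 for activators or inhibitors.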
AID923 = qHTS Assay for Allosteric/Competitive Inhibitors of Caspase-1: Spectroscopic Profiling in AFC Spectral Region; compound fluorescence, AFC spectral region (405/520 nm); Potency, µM (highest dose often 57.5 µM), hits mostly activators; actives 1.1% (n = 75,000); AID 923, 2007
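Baseline compound fluorescence (AFC region, 405 nm ex/520 nm em) taken from the intercept of kinetic reads with 50 nM caspase-1 and 5 uM Ac-WEHD-AFC; normalized to an on-plate AFC standard curve; compounds titrated up to 57 uM.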
4MU fluor = compounds fluorescent in 4-MU spectral region; compound autofluorescence, 340/450 nm, 4-MU equivalents; hits give high values; max dye-equivalent concentration, M; actives 11% (n = 59,000); in the data active = max dye-equivalent concentration above about 10 nM; inconclusive = mostly about 1.1 nM to 9.6 nM
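Compounds in 100 mM Tris, pH 8.0, sat 15 min at room temperature before fluorescence was read at 340 nm excitation/450 nm emission; a per-plate six-point 4-MU standard curve converted signals to dye-equivalent concentration at each compound concentration.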
A350 fluor = compounds fluorescent in Alexa 350 spectral region; Compound autofluorescence, 340/450 nm, Alexa 350 dye-equivalents; hits give high values; actives 11% (n = 59,000); AID 590; max dye-equivalent concentration, M; in the data active = max dye-equivalent concentration above about 10 nM; inconclusive = mostly about 1.1 nM to 9.6 nM
Of the large screens only hits and unclear results are named; the others gave an inactive call; ! = not active in a repeat. Compounds with a hit are over-represented: about 14% of the library has one in this group of screens. Unless noted, calls come from the whole dose curve; as a rule, active = well fitted curve in the direction sought with a large enough effect; inconclusive = small, poorly fitted or top-dose-only effect, or another doubt; inactive = no such curve, though single readings can be large; an effect the other way counts as inactive or inconclusive.

c1nc2nc3c(c(N4CCOCC4)n2n1)CCCC3	CRE-bla Fsk 2.5µM, 4MU fluor 2.1e-08M, A350 fluor 1.7e-08M
C/C(=C1/SC(N2CCOCC2)=NC1=O)c1ccc(Cl)cc1	4MU fluor 1e-08M, A350 fluor 1.5e-08M
CN1C(=O)/C(=C2\SC(=S)N(CC3CCCO3)C2=O)c2ccccc21 (centres undefined)	none (no result: 4MU fluor, A350 fluor)
COc1ccccc1N1CCN(CCCCN2C(=O)c3ccccc3C2=O)CC1	HADH2 inh 31.6µM!, 4MU fluor 7.72e-06M, A350 fluor 7.94e-06M
COc1ccccc1N1CCN(CCCCN2C(=O)CCC2=O)CC1	CRE-bla Fsk inconclusive (no result: 4MU fluor, A350 fluor)
COc1ccc(NC(=O)N2CC[C@@]3(CCCNC3)C2)cc1	none
Cc1nc2c(c(=O)n1CC1CCCO1)c1nc3ccccc3nc1n2CC(C)C (centres undefined)	4MU fluor 3.5e-08M, A350 fluor 3.1e-08M (no result: HSD17B inh, HADH2 inh, CRE-bla Fsk, AID923)
N#Cc1ccc(C23CC4(C2)[C@H](CN(Cc2cccnc2)[C@@H]4c2ccccc2)C3c2ccc(C(F)(F)F)cc2)cc1 (some centres undefined)	none (no result: HADH2 inh, CRE-bla Fsk, 4MU fluor, A350 fluor)
CC(=O)NCCNc1ncnc2ccc(-c3ccoc3)cc12	HSD17B inh 25µM, HADH2 inh inconclusive, 4MU fluor 6.2e-08M, A350 fluor 6.6e-08M
Cc1ccc(S(=O)(=O)N[C@H]2COC(=O)CC=C[C@@H](C)[C@H]3C=C[C@H](O)[C@@H](COC(=O)CC=C[C@H]2C)O3)cc1	none (no result: CRE-bla Fsk, 4MU fluor, A350 fluor)
COC(=O)C(C)Sc1nnc(SC(C)C(=O)OC)s1 (centres undefined)	CRE-bla Fsk inconclusive, 4MU fluor 3.1e-08M, A350 fluor inconclusive
Cc1ccc2c(c1)nc(NCCO)n2C	HSD17B inh inconclusive, CRE-bla Fsk inconclusive, 4MU fluor 3e-08M, A350 fluor 2.4e-08M
Cc1cc(C)nc(NS(=O)(=O)c2ccc(-n3cccc3)cc2)n1	HSD17B inh 16µM
NCCC(=O)N[C@H](Cc1cnc[nH]1)C(=O)O	none (no result: HADH2 inh, CRE-bla Fsk, 4MU fluor, A350 fluor)
Cc1nc2c(c(=O)n1CC1CCCO1)c1nc3ccccc3nc1n2Cc1ccc2c(c1)OCO2 (centres undefined)	4MU fluor 1.8e-08M, A350 fluor 1.7e-08M (no result: HSD17B inh, HADH2 inh, CRE-bla Fsk, AID923)
C[N+](C)(C)c1ccc([C@H](N)C(=O)O)cc1	none
COc1cccc(-c2ccc3ncnc(NCc4cccs4)c3c2)c1	HSD17B inh inconclusive, CRE-bla Fsk inconclusive
COC(=O)C/C=C\[C@@H](C)[C@@H](/C=N\OC[C@@H](C)[C@H](OCc1ccccc1)C(C)C)NS(=O)(=O)c1ccc(C)cc1	none (no result: CRE-bla Fsk, 4MU fluor, A350 fluor)
O=C(CCC(=O)N(c1ccccc1)C(C(=O)NC1CCCC1)c1ccncc1)Nc1cccnc1 (centres undefined)	4MU fluor 1.5e-08M, A350 fluor 1.9e-08M
N#Cc1c2n(c3c(=O)n(Cc4ccccc4Cl)cnc13)CCCC2	CRE-bla Fsk inconclusive
c1nc(NCC2CCCO2)c2[nH]cnc2n1 (centres undefined)	none
c1ccc2c(c1)oc1c(NCCCn3ccnc3)ncnc12	4MU fluor inconclusive, A350 fluor inconclusive
CC(O)c1cccc(NC2=CC(=O)CC(C)(C)C2)c1 (centres undefined)	4MU fluor 4.1e-08M, A350 fluor 4.7e-08M
COC(=O)c1ccccc1NC(=O)NCc1cccnc1	HSD17B inh 32µM
CN1C(=O)/C(=C2\SC(=S)N(C(CCC(=O)O)C(=O)O)C2=O)c2ccccc21 (centres undefined)	HADH2 inh 13µM (no result: 4MU fluor, A350 fluor)
CN(C)C(=O)c1ccc(-c2cc(NCc3cccs3)ncn2)cc1	none
Cc1nnc2sc(-c3ccc(-c4ccc(Cl)c(C(F)(F)F)c4)o3)nn12	HSD17B inh 3.98µM, CRE-bla Fsk inconclusive, 4MU fluor 9.23e-07M, A350 fluor 1.28e-06M
Cc1ccccc1-c1nc(N(C)C)c2ccccc2n1	CRE-bla Fsk inconclusive
Cc1nc2nc(C)c(CCC(=O)N3CCOCC3)c(C)n2n1	CRE-bla Fsk inconclusive
CC1(C)O[C@H]2O[C@@H]([C@H](O)CON3C(=O)c4ccccc4C3=O)[C@H](O)[C@H]2O1	none (no result: CRE-bla Fsk, 4MU fluor, A350 fluor)
Cc1ccc(S(=O)(=O)NC(=O)OC23COCN2COC3)cc1	none

Source: PubChem BioAssay (National Center for Advancing Translational Sciences (NCATS))
